Among the test systems are NCI-H23 lung; NCI-H226 lung; NCI-H322M lung; HOP-62 NSCLC; NCI-H460 lung; HOP-92 NSCLC; NCI-H522 lung; A549/ATCC NSCLC; 786-0 renal; COLO 205 colon; DU-145 prostate; MALME-3M melanoma; MDA-MB-231 breast; RXF 393 renal; SF-268 CNS; SF-295 CNS; SF-539 CNS; UACC-257 melanoma; M14 melanoma; K-562 leukemia.
Holding throughout (experiment): NCI-60 one-dose screen, 48 h (100 = growth as untreated, 0 = no growth, -100 = all killed)
Holding throughout (conditions): 10 µM unless noted

Here are results for eight molecules from PubChem BioAssay (NCI).

Each structure is given as a SMILES string. The panel holds about 83,000 compounds, 20% with a hit somewhere; the sample as a whole holds those more often.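 48-hour exposure, single concentration, 96-well plates; percent growth endpoint where 0 means no net growth. Active: below 10.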 A number with no mark means an inactive call. Activity calls are given as the source filed them.

On to `Cc1c(C(N)=O)sc2c1c(=O)n(Cc1ccccc1)c1nnc(Nc3ccccc3)n21`, for which the growth with NCI-H23 lung was 101%; in the assay with NCI-H226 lung, 106%; in the assay on NCI-H322M lung it was 105%; in the assay with HOP-62 NSCLC, 89.1%; in the assay on NCI-H460 lung, 119%; in the assay with HOP-92 NSCLC, 101%. Moreover, the growth in the assay on NCI-H522 lung was 87.1%; with A549/ATCC NSCLC, 94.4%; in the assay on 786-0 renal it was 105%; with COLO 205 colon it was 101%; in the assay with DU-145 prostate it was 89.3%; in the assay with MALME-3M melanoma, 110%. The growth with MDA-MB-231 breast is 105%; in the assay with RXF 393 renal it was 113%; in the assay on SF-268 CNS, 101%; with SF-295 CNS, 104%; with SF-539 CNS, 100%; with UACC-257 melanoma, 92.3%. Moreover, the growth with M14 melanoma is 101%.
`Cc1ccc(Cc2c(C=O)nc(N)[nH]c2=O)c2ccccc12`: the growth in the assay on NCI-H23 lung was 97.7%; in the assay on NCI-H226 lung it was 98.6%; in the assay on NCI-H322M lung it was 119%; with HOP-62 NSCLC, 96.2%; with NCI-H460 lung, 109%; with HOP-92 NSCLC, 91.9%. The growth was 118% in the assay on NCI-H522 lung; 86.6% with A549/ATCC NSCLC; 89.8% in the assay on 786-0 renal; 95.5% in the assay with COLO 205 colon; 113% with DU-145 prostate; 107% with K-562 leukemia. Further, the growth in the assay with MALME-3M melanoma is 98.2%; in the assay on MDA-MB-231 breast, 107%; in the assay on RXF 393 renal, 106%; in the assay with SF-295 CNS, 118%; in the assay with SF-539 CNS, 102%; with UACC-257 melanoma it was 93.2%. In the assay with M14 melanoma, the growth was 101%.
For `O=S(=O)(NCCNc1nccc(-c2c(-c3cccc(O)c3)nc3sccn23)n1)c1ccc(F)cc1`, the growth in the assay with NCI-H23 lung is 87%; with NCI-H226 lung it was 91.8%; in the assay with NCI-H322M lung, 90.4%; in the assay on HOP-62 NSCLC, 103%; with NCI-H460 lung, 67.3%; in the assay on HOP-92 NSCLC, 92.8%. Also, the growth in the assay on NCI-H522 lung is 64.4%; in the assay on A549/ATCC NSCLC, 52%; with 786-0 renal, 77%; in the assay on COLO 205 colon, 37.6%; in the assay on DU-145 prostate it was 78.6%; in the assay with K-562 leukemia, 47.8%. Besides, the growth in the assay on MALME-3M melanoma is 18.3%; in the assay with MDA-MB-231 breast it was 77.6%; in the assay on RXF 393 renal, 52.5%; with SF-268 CNS it was 73.3%; in the assay on SF-539 CNS, 96.5%; in the assay with UACC-257 melanoma it was -0.678% (active). Further, the growth in the assay with M14 melanoma was 27.3%.
Take `COc1ccc(/C(C#N)=C/c2cc(OC)c(OC)c(OC)c2)cc1`: the growth was 62.3% in the assay with NCI-H23 lung; 70.6% in the assay with NCI-H226 lung; 59.7% in the assay on NCI-H322M lung; 46.7% with HOP-62 NSCLC; 16.9% in the assay on NCI-H460 lung; 31.6% in the assay on HOP-92 NSCLC. For the same molecule, the growth is 15.8% in the assay on NCI-H522 lung; 32.5% with A549/ATCC NSCLC; 51.2% in the assay on 786-0 renal; 24.3% in the assay on COLO 205 colon; 82.7% in the assay on DU-145 prostate; 19% in the assay on K-562 leukemia. Moreover, the growth with MDA-MB-231 breast is 58.1%; in the assay with RXF 393 renal, 56.7%; in the assay on SF-268 CNS it was 61.9%; in the assay with SF-539 CNS, 23.1%; with UACC-257 melanoma, 52.8%; with M14 melanoma, 17.2%.
On to `N=C(N)c1ccc(-c2ccc(-c3cncc4ccccc34)s2)cc1F`, for which the growth in the assay with NCI-H23 lung was -67.9% (active); in the assay on NCI-H226 lung, -64% (active); in the assay with NCI-H322M lung, -67.6% (active); in the assay with HOP-62 NSCLC, -83.3% (active); in the assay with NCI-H460 lung, -72.4% (active); in the assay on HOP-92 NSCLC, -87.1% (active). Moreover, the growth in the assay with NCI-H522 lung was -90.5% (active); with A549/ATCC NSCLC, -76.8% (active); in the assay with 786-0 renal, -91.2% (active); in the assay on COLO 205 colon, -85.6% (active); with DU-145 prostate it was -91% (active); in the assay on K-562 leukemia it was -50.6% (active). In addition, the growth is -81% (active) with MALME-3M melanoma; -85.2% (active) in the assay on MDA-MB-231 breast; -74.4% (active) in the assay with SF-268 CNS; -95.1% (active) in the assay on SF-295 CNS; -97.7% (active) in the assay with SF-539 CNS; 111% in the assay on UACC-257 melanoma. The growth with M14 melanoma is 96.3%.
On to `Cc1ccc(-c2cc3nc(C(Cl)Cl)nc(-c4cccnc4)n3n2)cc1`, for which the growth in the assay on NCI-H23 lung is -32.5% (active); in the assay with NCI-H226 lung, 75.7%; with NCI-H322M lung it was 18.2%; in the assay on HOP-62 NSCLC, -8% (active); with NCI-H460 lung, -10.5% (active); in the assay with HOP-92 NSCLC it was -2.25% (active). For the same molecule, the growth was 4.51% (active) in the assay with NCI-H522 lung; -14.2% (active) with A549/ATCC NSCLC; 69.5% in the assay on 786-0 renal; -82.6% (active) in the assay with COLO 205 colon; -22% (active) in the assay with DU-145 prostate; 9.52% (active) in the assay on K-562 leukemia. Further, the growth was 5.51% (active) with MALME-3M melanoma; 2.53% (active) in the assay with MDA-MB-231 breast; 25.7% with SF-268 CNS; 4.01% (active) in the assay with SF-295 CNS; 63% with SF-539 CNS; 86% in the assay with UACC-257 melanoma. Moreover, the growth with M14 melanoma is 61%.
Take `O=C1c2c(Cl)c(Cl)c(Cl)c(Cl)c2C(=O)C2(Cl)CC=CCC12Cl` (stereo not given): the growth in the assay with NCI-H23 lung is 10%; in the assay on NCI-H226 lung, 73%; in the assay on NCI-H322M lung, 72.6%; with HOP-62 NSCLC it was -90.2% (active); in the assay on NCI-H460 lung, 50.3%; with HOP-92 NSCLC it was -58.1% (active). For the same molecule, the growth in the assay on NCI-H522 lung was -80.7% (active); in the assay on A549/ATCC NSCLC, 74.1%; with 786-0 renal, 0.0645% (active); with COLO 205 colon, -77.3% (active); in the assay on DU-145 prostate it was -74.2% (active); with MALME-3M melanoma, -3.27% (active). For the same molecule, the growth in the assay with MDA-MB-231 breast is 18.2%; with RXF 393 renal, -78.3% (active); with SF-268 CNS, -96.2% (active); in the assay with SF-295 CNS it was 106%; with SF-539 CNS, 48.1%; in the assay with UACC-257 melanoma, -34.4% (active). Also, the growth with M14 melanoma is -12% (active).
Consider `COc1cc(/C=C/C(=O)c2c(C)nc3ccccc3c2C)ccc1OCCCCOc1cc2c(cc1OC)C(=O)N1CCC[C@H]1C=N2`, for which the growth was -34.9% (active) in the assay with NCI-H23 lung; -80.9% (active) with NCI-H226 lung; -62.7% (active) with NCI-H322M lung; -49% (active) with HOP-62 NSCLC; -93.3% (active) with NCI-H460 lung; -49.1% (active) in the assay with HOP-92 NSCLC. The growth with A549/ATCC NSCLC is -52.6% (active); in the assay on 786-0 renal it was -88.1% (active); in the assay on COLO 205 colon it was -100% (active); in the assay with DU-145 prostate it was -100% (active); with K-562 leukemia, -55.5% (active); with MALME-3M melanoma, -81.3% (active). Also, the growth was -65.9% (active) with MDA-MB-231 breast; -92.6% (active) in the assay with RXF 393 renal; -35.6% (active) in the assay on SF-268 CNS; -48.9% (active) in the assay with SF-295 CNS; -90.6% (active) in the assay on SF-539 CNS; -88% (active) in the assay on UACC-257 melanoma.
